Laboratory results published in publication PMC7819943, “Rice protein-binding microarrays: a tool to detect cis-acting elements near promoter regions in rice”.
The full ranking holds about 39,000 sequences; the median of “fluorescence intensity (a.u.)” is about 4,300, and the highest 2% start at about 39,000. This is one part of a sample in which the highest values are shown more often than they occur.

The sequences below were run against T1, OsSMF1 (Oryza sativa, UniProt Q6ZLB0 1-436) (assay: protein-binding microarray (RPBM); PBS, 2% BSA, 51.3 ng/ul salmon testes DNA, 50 uM zinc acetate, 200 nM TF, 25 C, 1 h; high values mean tight binding). Conditions: protein: recombinant; tags: N-terminal polyhistidine and DsRed monomer fusion (pET32a); chain copies: 2; label: CyDye5-dUTP incorporated in the synthesized complementary strand; 3' TTTTT single-stranded linker to array surface; dsDNA, one strand shown.
T1 sequence: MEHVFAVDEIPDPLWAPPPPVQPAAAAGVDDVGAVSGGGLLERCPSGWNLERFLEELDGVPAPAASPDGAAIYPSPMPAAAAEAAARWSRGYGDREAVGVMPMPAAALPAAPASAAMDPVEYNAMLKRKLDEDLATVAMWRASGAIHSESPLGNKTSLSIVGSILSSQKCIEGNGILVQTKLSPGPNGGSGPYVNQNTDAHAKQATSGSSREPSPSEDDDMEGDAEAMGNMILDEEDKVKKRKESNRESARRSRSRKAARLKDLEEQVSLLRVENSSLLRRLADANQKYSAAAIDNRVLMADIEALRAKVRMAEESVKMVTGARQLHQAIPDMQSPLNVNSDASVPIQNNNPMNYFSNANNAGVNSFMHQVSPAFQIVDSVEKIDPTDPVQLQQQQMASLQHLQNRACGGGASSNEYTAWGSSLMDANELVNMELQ
Outline: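 Transcription factors were made in E. coli BL21-CodonPlus as N-terminal fusions to a polyhistidine tag and DsRed, then purified on Ni–NTA. After primer extension with Cy5-dUTP and blocking with 2% BSA, a custom Agilent array was exposed for 1 h at 25 °C to 200 nM protein in PBS, 2% BSA, salmon testes DNA and 50 µM zinc acetate. Washed arrays were scanned on an Axon 4000B, and the binding signal is per-feature fluorescence intensity in arbitrary units.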

Row | Sequence | binding signal
1 | TGCTATGCTATGGCAAGAACATCTTGAGCCATGACATCATCGGAGTCACCTAGTGCAG | 4390 fluorescence intensity (a.u.)
2 | TGTTAGTTTTGCATGCACAGAGATGATTAGGCAGTAGCAACGGAGTCACCTAGTGCAG | 3940 fluorescence intensity (a.u.)
3 | GCCATGCATCCATACACGTCTACACTCTACACCCATTAACCGGAGTCACCTAGTGCAG | 4850 fluorescence intensity (a.u.)
4 | CTTCTTCTTGTGATGCTTATATATGACTATGTATGTAGTGCGGAGTCACCTAGTGCAG | 3940 fluorescence intensity (a.u.)
5 | TTTGCCACTGTCCTACTAGATCTTGGTCTTATTTGAGAAGCGGAGTCACCTAGTGCAG | 3550 fluorescence intensity (a.u.)
6 | CGACCGACATATCTTCATAATTACCAAGTCATCATGCGACCGGAGTCACCTAGTGCAG | 4520 fluorescence intensity (a.u.)
7 | ACATTATCATGTCACGTCGTCGCGTAATCATGGGTACCCACGGAGTCACCTAGTGCAG | 4200 fluorescence intensity (a.u.)
8 | CCGGCGTGGCGACGTCAGTACTCTCTTCTGCTTCATTTCTCGGAGTCACCTAGTGCAG | 7490 fluorescence intensity (a.u.)
9 | AAACATAACAATATTTTCAACATAAAACAAATAATGTTATCGGAGTCACCTAGTGCAG | 3530 fluorescence intensity (a.u.)
10 | AAAGAGATTATGCGGATATGCCCTTGCAAACCGGGGCAGTCGGAGTCACCTAGTGCAG | 49900 fluorescence intensity (a.u.)
11 | AGACCCAAGTCACTCTCTCCGCTCCAGTCTCCACTCTCCACGGAGTCACCTAGTGCAG | 23100 fluorescence intensity (a.u.)
12 | GTTTATACCTATAAAGTTTCTATATTAAAAGTTTACGTGTCGGAGTCACCTAGTGCAG | 3490 fluorescence intensity (a.u.)
13 | CGGCCGTGTTAAGCCTCTTCCAAAGTCAGCTGAGTTGTGCCGGAGTCACCTAGTGCAG | 5460 fluorescence intensity (a.u.)
14 | CCAAACTAATTAAGACAGCCAACTCACCTCCATCATATAACGGAGTCACCTAGTGCAG | 65500 fluorescence intensity (a.u.)
15 | AAGAAGTACGTCATATATTCAGTTTTATGTATTATTTTATCGGAGTCACCTAGTGCAG | 3310 fluorescence intensity (a.u.)
16 | TCCCCTTCTTCACCGATGCGGCGATGCGCGCGCCTTCTTCCGGAGTCACCTAGTGCAG | 27500 fluorescence intensity (a.u.)
17 | AAACTTTATGTATAGAAATAATATATATATATATATATATCGGAGTCACCTAGTGCAG | 29000 fluorescence intensity (a.u.)
18 | CTCACTGACGTAGGTTTATTGTACCTATTCTAATTAAGGCCGGAGTCACCTAGTGCAG | 39400 fluorescence intensity (a.u.)
19 | TAGTTATAAAGCACTGTAATTTTAGTTATAAATACAACATCGGAGTCACCTAGTGCAG | 3260 fluorescence intensity (a.u.)
20 | CATTATCTAAGTTTCTTTACGTCATTATCTTCGTTTAATTCGGAGTCACCTAGTGCAG | 3230 fluorescence intensity (a.u.)
21 | CCGGCGGCAGTGGCCCGGCGGCGCCGCCACCTTCCGTGCCCGGAGTCACCTAGTGCAG | 43700 fluorescence intensity (a.u.)
22 | CATGAGGAGGATGCTGACGTCTCGAGGTGAAGGCCGCAATCGGAGTCACCTAGTGCAG | 4970 fluorescence intensity (a.u.)
23 | CCAACTTTTCCATCACATCGTTCCAATTTCAACCAAACTTCGGAGTCACCTAGTGCAG | 21900 fluorescence intensity (a.u.)
